From PubChem BioAssay (NCATS)
Results filed as inconclusive are left out. Active and inactive are the calls of the source. The call rests on the fitted dose curve; in most records, active means well fitted curve in the direction sought with a large enough effect; inconclusive means small, poorly fitted or top-dose-only effect, or another doubt; inactive means no such curve, though single readings can be large; an effect the other way counts as inactive or inconclusive.

Columns and labels:
CRL-7250 = normal cell line; experiment: Cytotoxic Profiling of Annotated Libraries Using Quantitative High-Throughput Screening (AID 1296008); conditions: Five cell lines viability, CellTiter-Glo ATP luminescence, 48-72 h; max response: stronger effect = lower value; further: nearly all actives have a fitted effect of over 60% in size
Procedure, shortened: (§1)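 Cytotoxicity was measured as CellTiter-Glo ATP luminescence, read after 10 min at room temperature. Compound treatment of the cells lasted 48 or 72 hr at 37 degrees Celsius in a qHTS format.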

HaCat = experiment: as above; conditions: Five cell lines viability, CellTiter-Glo ATP luminescence, 48-72 h; max response: stronger effect = lower value
Procedure, shortened: as §1

KB-3-1 = experiment: as above; conditions: Five cell lines viability, CellTiter-Glo ATP luminescence, 48-72 h; max response: stronger effect = lower value
Procedure, shortened: as §1

NIH3T3 = experiment: as above; conditions: Five cell lines viability, CellTiter-Glo ATP luminescence, 48-72 h; max response: stronger effect = lower value
Procedure, shortened: as §1

C33A = experiment: Primary qHTS to identify gynecologic anti-cancer compounds using libraries of approved drugs and bioactive compounds (AID 1345084); conditions: Gynecologic cancer cell panel viability, ATPlite luminescence, 48 h; series mostly up to 57.5 µM; further: nearly all actives have a fitted effect of over 55% in size
Procedure, shortened: (§2)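 Cytotoxicity screen measuring ATP content by luciferase luminescence. Each compound is applied at five concentrations for 48 h at 37 C with 5% CO2.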

CAOV3 = experiment: as above; conditions: Gynecologic cancer cell panel viability, ATPlite luminescence, 48 h; series mostly up to 57.5 µM
Procedure, shortened: as §2

CASKI = experiment: as above; conditions: Gynecologic cancer cell panel viability, ATPlite luminescence, 48 h; series mostly up to 57.5 µM
Procedure, shortened: as §2

Es-2 = experiment: as above; conditions: Gynecologic cancer cell panel viability, ATPlite luminescence, 48 h; series mostly up to 57.5 µM
Procedure, shortened: as §2

HeLa = experiment: as above; conditions: Gynecologic cancer cell panel viability, ATPlite luminescence, 48 h; series mostly up to 57.5 µM
Procedure, shortened: as §2

Hek293T = experiment: as above; conditions: Gynecologic cancer cell panel viability, ATPlite luminescence, 48 h, control line for the selectivity index; series mostly up to 57.5 µM
Procedure, shortened: as §2

JEG-3 = experiment: as above; conditions: Gynecologic cancer cell panel viability, ATPlite luminescence, 48 h; series mostly up to 57.5 µM
Procedure, shortened: as §2

OV90 = experiment: as above; conditions: Gynecologic cancer cell panel viability, ATPlite luminescence, 48 h; series mostly up to 57.5 µM
Procedure, shortened: as §2

PA-1 = experiment: as above; conditions: Gynecologic cancer cell panel viability, ATPlite luminescence, 48 h; series mostly up to 57.5 µM
Procedure, shortened: as §2
On the % scale 0 is the no-effect control and ±100 the full control effect.

CCC/C=C\C=C/CCc1cc(O)c([C@@H]2O[C@H](CO)[C@@H](O)[C@H](O)[C@H]2O)c(O)c1C(=O)OC
inactive: max response (CRL-7250) -29.4% | max response (HaCat) -26.9% | max response (KB-3-1) -7.75% | max response (NIH3T3) -3.37% | Potency (C33A) | Potency (CAOV3) | Potency (CASKI) | Potency (Es-2) | Potency (HeLa) | Potency (Hek293T) | Potency (JEG-3) | Potency (OV90) | Potency (PA-1)

CC(C)=CCCC1(C)C2CCC1(C)C(O)C2 (centres undefined)
inactive: max response (CRL-7250) -2.07% | max response (HaCat) -23% | max response (KB-3-1) -23.6% | max response (NIH3T3) 0.907% | Potency (C33A) | Potency (CAOV3) | Potency (CASKI) | Potency (Es-2) | Potency (HeLa) | Potency (Hek293T) | Potency (JEG-3) | Potency (OV90) | Potency (PA-1)

CO[C@@H]1[C@H](O)CCC2(CO2)[C@H]1[C@@]1(C)O[C@@H]1CC=C(C)C (some centres undefined)
inactive: max response (CRL-7250) -6.79% | max response (HaCat) -1.46% | outcome (KB-3-1) | max response (NIH3T3) -13.7% | Potency (C33A) | Potency (CAOV3) | Potency (CASKI) | Potency (Es-2) | Potency (HeLa) | Potency (Hek293T) | Potency (JEG-3) | Potency (OV90) | Potency (PA-1)

C=C[C@](C)(O)CC[C@H]1C(C)=CC(=O)[C@H]2C(C)(C)CCC[C@]12C
inactive: max response (CRL-7250) -9.12% | max response (HaCat) 1.13% | max response (KB-3-1) -5.31% | max response (NIH3T3) 0.554% | Potency (C33A) | Potency (CAOV3) | Potency (CASKI) | Potency (Es-2) | Potency (HeLa) | Potency (Hek293T) | Potency (JEG-3) | Potency (OV90) | Potency (PA-1)

C/C(=C\CCC(C)C1=CCC2(C)OC3=C(CC12)C(=O)C(O)CC3)CO (centres undefined)
inactive: max response (CRL-7250) -17.6% | max response (HaCat) -38% | max response (KB-3-1) -18.5% | max response (NIH3T3) -0.114% | Potency (C33A) | Potency (CAOV3) | Potency (CASKI) | Potency (Es-2) | Potency (HeLa) | Potency (Hek293T) | Potency (JEG-3) | Potency (OV90) | Potency (PA-1)

CC(C)n1c(=O)c(C(=O)NC2CC3CCC(C2)N3C[C@@H](O)CN(C)S(C)(=O)=O)cc2ccccc21 (some centres undefined)
inactive: max response (CRL-7250) -15.6% | max response (HaCat) -16.2% | max response (KB-3-1) -11.4% | max response (NIH3T3) -22.5% | Potency (C33A) | Potency (CAOV3) | Potency (CASKI) | Potency (Es-2) | Potency (HeLa) | Potency (Hek293T) | Potency (JEG-3) | Potency (OV90) | Potency (PA-1)

COc1c(C(C)C)c(O)c(O)c2c1C(OC)[C@H]1OC(=O)[C@@]23CCCC(C)(C)[C@H]13 (some centres undefined)
inactive: outcome (CRL-7250) | max response (HaCat) -9.13% | outcome (KB-3-1) | max response (NIH3T3) -6.75% | Potency (C33A) | Potency (CAOV3) | Potency (CASKI) | Potency (Es-2) | Potency (HeLa) | Potency (Hek293T) | Potency (JEG-3) | Potency (OV90) | Potency (PA-1)

CC(=O)O[C@@H]1C[C@]2(C)[C@@]3(CCC4[C@@]5(C)CC[C@H](O[C@@H]6O[C@H](C(=O)O)[C@@H](O)[C@H](OC7OC(CO)C(O)C(O)[C@H]7O[C@@H]7O[C@@H](C)[C@H](O)[C@@H](O)[C@H]7O[C@@H]7OC[C@](O)(CO)[C@H]7O)[C@H]6OC6OC(CO)C(O)C(O)C6O)C(C)(C)C5CC[C@]42C)OC[C@@]12CCC(C)(C)CC23 (some centres undefined)
inactive: max response (CRL-7250) -2.03% | max response (HaCat) 0.508% | max response (KB-3-1) -5.11% | max response (NIH3T3) 0.621% | activity change, negative = cytotoxicity (C33A) 2.65% [at 6.55 µM] | activity change, negative = cytotoxicity (CAOV3) 0.174% [at 6.55 µM] | activity change, negative = cytotoxicity (CASKI) 16.9% [at 6.55 µM] | activity change, negative = cytotoxicity (Es-2) -3.44% [at 6.55 µM] | activity change, negative = cytotoxicity (HeLa) -0.755% [at 6.55 µM] | activity change, negative = cytotoxicity (Hek293T) -10.7% [at 6.55 µM] | activity change, negative = cytotoxicity (JEG-3) -4.85% [at 6.55 µM] | activity change, negative = cytotoxicity (OV90) -14.9% [at 6.55 µM] | activity change, negative = cytotoxicity (PA-1) -13% [at 6.55 µM]

CC(C)(CO)c1cc2cc(NC(=O)C3(c4ccc5c(c4)OC(F)(F)O5)CC3)c(F)cc2n1CC(O)CO (centres undefined)
inactive: outcome (CRL-7250) | max response (HaCat) -17.2% | outcome (KB-3-1) | max response (NIH3T3) -6.55% | Potency (C33A) | Potency (CAOV3) | Potency (CASKI) | Potency (Es-2) | Potency (HeLa) | Potency (Hek293T) | Potency (JEG-3) | Potency (OV90) | Potency (PA-1)

CC(C)c1noc(C2CCN(c3ncnc(Nc4ccc(S(C)(=O)=O)cc4F)c3[N+](=O)[O-])CC2)n1
inactive: max response (CRL-7250) -0.282% | max response (HaCat) 1.98% | max response (KB-3-1) -4.1% | max response (NIH3T3) -23.4% | Potency (C33A) | Potency (CAOV3) | Potency (CASKI) | Potency (Es-2) | Potency (HeLa) | Potency (Hek293T) | Potency (JEG-3) | Potency (OV90) | Potency (PA-1)

OC1(CN2CCC(COc3noc4cccc(O[C@@H]5CCOC5)c34)CC2)CCOCC1
inactive: max response (CRL-7250) -0.0295% | max response (HaCat) -23.1% | max response (KB-3-1) 2.03% | max response (NIH3T3) -22.8% | Potency (C33A) | Potency (CAOV3) | Potency (CASKI) | Potency (Es-2) | Potency (HeLa) | Potency (Hek293T) | Potency (JEG-3) | Potency (OV90) | Potency (PA-1)

COCCCNC(=O)c1ccc(Cn2c(=O)c3ccccc3n(Cc3ccc(C(C)C)cc3)c2=O)cc1
inactive: max response (CRL-7250) -3.32% | max response (HaCat) 1.44% | outcome (KB-3-1) | max response (NIH3T3) 4.09% | Potency (C33A) | Potency (CAOV3) | Potency (CASKI) | Potency (Es-2) | Potency (HeLa) | Potency (Hek293T) | Potency (JEG-3) | Potency (OV90) | Potency (PA-1)

Nc1nc2c(cnn2CCCc2ccc(O)cc2)c2nc(-c3ccco3)nn12
inactive: outcome (CRL-7250) | max response (HaCat) -2.77% | max response (KB-3-1) 8.63% | max response (NIH3T3) 3.84% | Potency (C33A) | Potency (CAOV3) | Potency (CASKI) | Potency (Es-2) | Potency (HeLa) | Potency (Hek293T) | Potency (JEG-3) | Potency (OV90) | Potency (PA-1)
